Inconclusive results are not listed. The source made the active and inactive calls.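 The calls were made as follows, unless noted: active = inhibition over a set limit, the all-compound mean plus 3 SD, in both replicate runs; inconclusive = over that limit in just one replicate run; inactive = at or under that limit in both runs.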
Tests used:
[1] = reducers of endogenous Her2 protein level, primary screen, SKBR3 breast tumor cells, AlphaScreen, ATP viability (AID 461;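 active = Her2 level under about 52% in both replicate screens, with viability over 70% of control, limit read from the data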;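 as to Her2 level: lower value means less Her2 protein in the cells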;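 as to viability: percent of carrier control wells set as 100% viability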); conditions: 18-24 h, measured here: SKBR3 viability, ATP luminescence, at 10 µM
[2] = biological target: Receptor tyrosine-protein kinase erbB-2 (Homo sapiens) (UniProt P04626); assay: as above; conditions: 18-24 h, at 10 µM, stronger effect = lower value
[3] = SK-BR-3 cell growth inhibitors, pilot screen, 24 h, human (AID 572;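 active = viability at or below 10% of carrier control in both of two separate runs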;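 also: compound exposure lasted between 18 and 24 h rather than exactly 24 h; 100% = carrier-treated control wells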); conditions: SK-BR-3 viability, CellTiter-Glo luminescence, at 10 µM, stronger effect = lower value
[4] = HUVEC growth inhibition – cell-based, human, primary screen (AID 575;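 active = viability at or below 30% in both replicate assays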;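 also: 100% = median of untreated cell wells with 0.1% DMSO on each plate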); conditions: HUVEC proliferation, CellTiter-Glo luminescence, 72 h; at 10 µM; stronger effect = lower value
[5] = growth inhibitors of H69AR lung tumor, primary screen, human, duplicate replicates (AID 580;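 active = viability at or under a set limit in both replicates, limit being median viability minus 3 SD, cut at about 48% in these data, passing the limit was not always enough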;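 also: 100% = mean luminescence of untreated wells and 0% = no signal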); conditions: H69AR lung tumor cells viability, ATP luminescence, 72 h; at 10 µM; stronger effect = lower value
[6] = reversal of MRP1-mediated doxorubicin resistance, pilot screen, H69AR cells, doxorubicin co-treatment (AID 601;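 active = viability loss from added drug above about 55%, and viability with drug at most 40%, in both replicates, limit read from the data, passing the limit was not always enough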); conditions: CellTiter-Glo, 72 h, at 10 µM; for differential viability (reversal): stronger effect = higher value
[7] = 384-well plate pilot, post-Golgi transport modulator project, inhibition of yeast transport mutant growth (AID 636; in the data active = inhibition above about 31%); conditions: absorbance 615 nm, about 18 h, stronger effect = higher value
[8] = growth suppression of yeast trafficking mutant, preliminary HTS, modulators of trafficking downstream of Golgi apparatus project, 1536-format plate, OD 615 nm (AID 637; in the data active = inhibition above about 30%); conditions: yeast transport mutant growth, absorbance 615 nm, 18 h; stronger effect = higher value
[9] = OD615 S. cerevisiae growth inhibition, permissive medium, pilot counter-assay, permissive growth control for S. cerevisiae lifespan shortening project (AID 705;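 active = growth inhibition above 25% in both replicates, a cutoff set 3 SD above the mean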); conditions: OD615, 24 h, at 10 µM, stronger effect = higher value
[10] = Restrictive medium S. cerevisiae growth inhibition, OD615, pilot screen of yeast lifespan reduction project, restrictive growth control (AID 706;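 active = growth inhibition above a set limit, 3 SD over mean compound inhibition, in both replicates, cut at about 43% in these data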;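 also: modified DeaD lifespan yeast strain shifted to restrictive glucose medium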); conditions: OD615, 48 h, at 10 µM, stronger effect = higher value
[11] = viability gain of MRP-1-high H69AR cells under doxorubicin, pilot screen, MRP-1 activator project, CellTiter-Glo, duplicate (AID 807;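 active = viability increase at or above a cutoff of the median across tested compounds plus 3 SD, cut at about 8.5% in these data, passing the limit was not always enough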;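 also: compound pretreatment 18-22 h then 72 h combined with doxorubicin; 0% = doxorubicin alone and 100% = vehicle without doxorubicin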); conditions: H69AR viability with doxorubicin, CellTiter-Glo luminescence; at 10 µM; stronger effect = higher value
[12] = growth suppression of beta-catenin knockout HCT116, pilot screen, human colon tumor cells (AID 823;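 active = cell viability at or below a set limit in both duplicate runs, the limit being the all-compound median minus 4 SD, cut at about 23% in these data, passing the limit was not always enough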;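 also: 0% = wells killed by 20 µM Hyamine and 100% = untreated DMSO cell wells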); conditions: CellTiter-Glo, 60 h, at 10 µM, stronger effect = lower value
[13] = growth suppression of PTEN-deleted HCT116, pilot screen, cell-based, HCT116 clonal line, CellTiter-Glo (AID 824;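 active = viability at or below 27.92% in each of two runs, the all-compound median minus 4 SD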;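 also: 0% = 20 µM Hyamine control and 100% = vehicle cell control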); conditions: 60 h, at 10 µM, stronger effect = lower value
[14] = inhibitors of the yeast RAM network, pilot screen, dse1pr::URA3 reporter, 5-FOA selection (AID 869);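 also: 0% = DMSO wells with no growth and 100% = 10 µM 1-NA-PP1 with full growth; RAM network block rescues cells from 5-FOA so hits raise OD615 growth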; conditions: S. cerevisiae dse1pr::URA3 5-FOA growth, OD615, 2 d; at 10 µM; stronger effect = higher value; strain carries analog-sensitive mutant Cbk1 kinase
[15] = RAM signaling pathway blockade in yeast – S. cerevisiae, Pdr1DBD-CYC8 efflux-inhibited sensitized strain, primary screen (AID 1298;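 active = RAM network inhibition above 8.4% in each of two replicates, 3 SD over the compound average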;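 also: 0% = DMSO untreated cells without growth and 100% = 10 µM 1-NA-PP1 full growth; higher means more yeast growth rescued from 5-FOA killing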); conditions: S. cerevisiae cbk1-as DSE1-URA3 strain, 5-FOA growth OD615, 2 d; at 50 µM; stronger effect = higher value
[16] = H69AR cells + 2 uM doxorubicin, measured here: viability with 2 uM doxorubicin, stronger effect = lower value
[17] = H69AR cells, compound alone cytotoxicity

Receptor tyrosine-protein kinase erbB-2 (Homo sapiens), sequence (P04626 whole entry, looked up): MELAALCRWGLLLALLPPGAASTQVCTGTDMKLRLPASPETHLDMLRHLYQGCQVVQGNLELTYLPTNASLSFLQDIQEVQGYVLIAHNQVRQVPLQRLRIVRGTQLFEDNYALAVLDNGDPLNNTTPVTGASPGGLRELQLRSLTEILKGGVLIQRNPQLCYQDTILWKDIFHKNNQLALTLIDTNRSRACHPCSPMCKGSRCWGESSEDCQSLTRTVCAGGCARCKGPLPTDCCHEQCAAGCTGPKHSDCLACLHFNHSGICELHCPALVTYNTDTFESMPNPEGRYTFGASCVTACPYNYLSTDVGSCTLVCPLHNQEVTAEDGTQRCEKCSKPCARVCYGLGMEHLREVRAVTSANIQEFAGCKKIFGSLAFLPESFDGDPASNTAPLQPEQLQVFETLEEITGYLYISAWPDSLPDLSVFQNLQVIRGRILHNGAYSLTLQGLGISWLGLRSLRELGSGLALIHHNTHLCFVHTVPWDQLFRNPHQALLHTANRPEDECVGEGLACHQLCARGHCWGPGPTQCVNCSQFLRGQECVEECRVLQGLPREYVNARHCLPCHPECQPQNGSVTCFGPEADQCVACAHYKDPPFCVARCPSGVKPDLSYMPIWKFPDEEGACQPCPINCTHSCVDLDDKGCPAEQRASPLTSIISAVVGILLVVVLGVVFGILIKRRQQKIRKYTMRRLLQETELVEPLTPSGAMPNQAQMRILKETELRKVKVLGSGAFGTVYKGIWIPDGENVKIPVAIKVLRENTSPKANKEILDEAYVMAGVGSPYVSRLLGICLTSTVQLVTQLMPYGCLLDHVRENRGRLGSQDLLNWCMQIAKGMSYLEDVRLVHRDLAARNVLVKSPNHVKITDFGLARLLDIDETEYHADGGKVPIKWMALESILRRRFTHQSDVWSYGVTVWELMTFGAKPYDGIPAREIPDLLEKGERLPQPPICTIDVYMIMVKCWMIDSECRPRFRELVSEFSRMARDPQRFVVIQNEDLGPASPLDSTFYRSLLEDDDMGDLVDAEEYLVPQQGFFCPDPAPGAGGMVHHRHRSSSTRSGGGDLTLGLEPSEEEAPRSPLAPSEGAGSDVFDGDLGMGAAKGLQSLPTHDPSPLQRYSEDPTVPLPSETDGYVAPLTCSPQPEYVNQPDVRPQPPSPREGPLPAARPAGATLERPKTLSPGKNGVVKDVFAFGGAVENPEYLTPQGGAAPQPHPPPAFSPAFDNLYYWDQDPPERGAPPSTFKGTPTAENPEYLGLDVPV

Structure (SMILES): Cc1ccc(C(=O)OCC(=O)Nc2ccc3c(c2)OCO3)o1
- viability [1]: 110%
- Her2 level [2]: 118% (inactive)
- viability [3]: 110% (inactive)
- viability [4]: 102% (inactive)
- viability [5]: 97.3% (inactive)
- differential viability (reversal) ([6]; H69AR cells + 2 uM doxorubicin): 1.98% (inactive)
- viability [6, 16]: 95.3%
- viability [6, 17]: 97.3%
- inhibition [7]: -2.16% (inactive)
- inhibition [8]: -5.87% (inactive)
- growth inhibition [9]: -4.63% (inactive)
- growth inhibition [10]: -8.6% (inactive)
- viability increase [11]: -1.03% (inactive)
- viability [12]: 97.6% (inactive)
- viability [13]: 99.3% (inactive)
- inhibition [14]: 0.95% (inactive)
- RAM network inhibition [15]: 2.58% (inactive)

Structure (SMILES): COc1ccc(S(=O)(=O)N2CCN(c3ccc(C)cc3C)CC2)cc1OC
- viability [1]: 94.5%
- Her2 level [2]: 93.5% (inactive)
- viability [3]: 94.5% (inactive)
- viability [4]: 73.8% (inactive)
- viability [5]: 97.2% (inactive)
- differential viability (reversal) ([6]; H69AR cells + 2 uM doxorubicin): -0.96% (inactive)
- viability [6, 16]: 98.2%
- viability [6, 17]: 97.2%
- inhibition [7]: -5.87% (inactive)
- inhibition [8]: 2.5% (inactive)
- growth inhibition [9]: 0.1% (inactive)
- growth inhibition [10]: 4.36% (inactive)
- viability increase [11]: -0.07% (inactive)
- viability [12]: 50.6% (inactive)
- viability [13]: 72.2% (inactive)
- inhibition [14]: 2.41% (inactive)
- RAM network inhibition [15]: 1.74% (inactive)

Structure (SMILES): O=C1c2ccccc2S(=O)(=O)N1CC(O)Cn1c2ccccc2c2ccccc21 (stereo not drawn)
- viability [1]: 90%
- Her2 level [2]: 96% (inactive)
- viability [3]: 90% (inactive)
- viability [4]: 73.2% (inactive)
- viability [5]: 85% (inactive)
- differential viability (reversal) ([6]; H69AR cells + 2 uM doxorubicin): -2.51% (inactive)
- viability [6, 16]: 87.6%
- viability [6, 17]: 85%
- inhibition [7]: 99.3% (active)
- inhibition [8]: 94.7% (active)
- growth inhibition [9]: -2.73% (inactive)
- growth inhibition [10]: 9.13% (inactive)
- viability increase [11]: -1.19% (inactive)
- viability [12]: 89.7% (inactive)
- viability [13]: 96.3% (inactive)
- inhibition [14]: 2.46% (inactive)
- RAM network inhibition [15]: 0.57% (inactive)

Structure (SMILES): CCOC(=O)C(C(=O)OCC)C(C)C#CCN1CCCCC1 (stereo not drawn)
- viability [1]: 91.5%
- Her2 level [2]: 116% (inactive)
- viability [3]: 91.5% (inactive)
- viability [4]: 87.2% (inactive)
- viability [5]: 90.4% (inactive)
- differential viability (reversal) ([6]; H69AR cells + 2 uM doxorubicin): 1.13% (inactive)
- viability [6, 16]: 89.2%
- viability [6, 17]: 90.4%
- inhibition [7]: -3.08% (inactive)
- inhibition [8]: -5.5% (inactive)
- growth inhibition [9]: -2.21% (inactive)
- growth inhibition [10]: -1.49% (inactive)
- viability increase [11]: -2.18% (inactive)
- viability [12]: 93.9% (inactive)
- viability [13]: 97% (inactive)
- inhibition [14]: -0.12% (inactive)
- RAM network inhibition [15]: 7.5% (inactive)

Source: PubChem BioAssay
